{"source": "PubChem BioAssay (EPA / NIEHS)", "key": {"[1]": {"read-out": "Interleukin-6 (IL6), IL6 (gene 3569)", "assay": "BSK_CASM3C_IL6: BioMAP Diversity Plus: CASM3C Assay for Interleukin-6 (IL6) Biomarker Activity for (AID 2283040)", "conditions": "primary human coronary artery smooth muscle cells; actives raise or lower the signal"}, "[2]": {"read-out": "Tissue plasminogen activator (tPA), PLAT (gene 5327)", "assay": "BSK_BE3C_tPA: BioMAP Diversity Plus: BE3C Assay for Tissue plasminogen activator (tPA) Biomarker Activity (AID 2283041);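 note: tPA level quantified by ELISA one day after compound addition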", "conditions": "primary human bronchial epithelial cells; actives raise or lower the signal", "how_it_was_run": "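ELISA read-out of tPA on human primary bronchial epithelial cells, 24 h post-dosing; bidirectional fit vs DMSO negative control/baseline.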"}, "[3]": {"read-out": "Interleukin-8 (IL8), CXCL8 (gene 3576)", "assay": "BSK_CASM3C_IL8: BioMAP Diversity Plus: CASM3C Assay for Interleukin-8 (IL8) Biomarker Activity (AID 2283042)", "conditions": "primary human coronary artery smooth muscle cells; actives raise or lower the signal"}, "[4]": {"read-out": "Human Leukocyte Antigen - DR isotype (HLADR), HLA-DRA (gene 3122)", "assay": "BSK_CASM3C_HLADR: BioMAP Diversity Plus: CASM3C Assay for Human Leukocyte Antigen - DR isotype (HLADR) Biomarker Activity (AID 2283043);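 note: cell-surface HLA-DR protein level quantified by ELISA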", "conditions": "primary human coronary artery smooth muscle cells; actives raise or lower the signal"}, "[5]": {"read-out": "Macrophage colony-stimulating factor (MCSF), CSF1 (gene 1435)", "assay": "BSK_CASM3C_MCSF: BioMAP Diversity Plus: CASM3C Assay for Macrophage colony-stimulating factor (MCSF) Biomarker Activity (AID 2283044);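 note: M-CSF protein amount quantified by ELISA after 24 h exposure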", "conditions": "primary human coronary artery smooth muscle cells; actives raise or lower the signal"}, "[6]": {"read-out": "Low-density lipoprotein receptor (LDLR), LDLR (gene 3949)", "assay": "BSK_CASM3C_LDLR: BioMAP Diversity Plus: CASM3C Assay for Low-density lipoprotein receptor (LDLR) Biomarker Activity (AID 2283045);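 note: LDLR protein level on the cell surface quantified by ELISA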", "conditions": "primary human coronary artery smooth muscle cells; actives raise or lower the signal"}, "[7]": {"read-out": "Monocyte Chemoattractant Protein-1 (MCP1), CCL2 (gene 6347)", "assay": "BSK_CASM3C_MCP1: BioMAP Diversity Plus: CASM3C Assay for Monocyte Chemoattractant Protein-1 (MCP1) Biomarker Activity (AID 2283046)", "conditions": "primary human coronary artery smooth muscle cells; actives raise or lower the signal"}, "[8]": {"assay": "BSK_CASM3C_Proliferation: Cell Proliferation Assessment in the BioMAP Diversity Plus: CASM3C Assay (AID 2283047);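 note: sulforhodamine B total protein stain as relative cell number at 560 nm; sub-confluent cells exposed 48 h before staining; fitted both ways against DMSO so gain or loss of cell number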", "conditions": "primary human coronary artery smooth muscle cells"}, "[9]": {"read-out": "Monokine induced gamma interferon (MIG), CXCL9 (gene 4283)", "assay": "BSK_CASM3C_MIG: BioMAP Diversity Plus: CASM3C Assay for Monokine induced gamma interferon (MIG) Biomarker Activity (AID 2283048)", "conditions": "primary human coronary artery smooth muscle cells; actives raise or lower the signal"}, "[10]": {"read-out": "serum amyloid A (SAA), SAA1 (gene 6288)", "assay": "BSK_CASM3C_SAA: BioMAP Diversity Plus: CASM3C Assay for serum amyloid A (SAA) Biomarker Activity (AID 2283049)", "conditions": "primary human coronary artery smooth muscle cells; actives raise or lower the signal"}, "[11]": {"assay": "BSK_CASM3C_SRB: Viability Assessment in the BioMAP Diversity Plus: CASM3C Assay (AID 2283050);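 note: total protein by SRB staining as cytotoxicity measure in parallel cultures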", "conditions": "primary human coronary artery smooth muscle cells"}, "[12]": {"read-out": "Thrombomodulin, THBD (gene 7056)", "assay": "BSK_CASM3C_Thrombomodulin: BioMAP Diversity Plus: CASM3C Assay for Thrombomodulin Biomarker Activity (AID 2283051)", "conditions": "primary human coronary artery smooth muscle cells; actives raise or lower the signal"}, "[13]": {"read-out": "Tissue Factor, F3 (gene 2152)", "assay": "BSK_CASM3C_TissueFactor: BioMAP Diversity Plus: CASM3C Assay for Tissue Factor Biomarker Activity (AID 2283052)", "conditions": "primary human coronary artery smooth muscle cells; actives raise or lower the signal"}, "[14]": {"read-out": "Interferon-gamma inducible Protein 10 (IP10), CXCL10 (gene 3627)", "assay": "BSK_hDFCGF_IP10: BioMAP Diversity Plus: hDFCGF Assay for Interferon-gamma inducible Protein 10 (IP10) Biomarker Activity (AID 2283053)", "conditions": "primary human foreskin fibroblasts; actives raise or lower the signal", "how_it_was_run": "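ELISA read-out of IP-10 (CXCL10) from primary human skin fibroblasts, 24 h after compound addition. Gain or loss of signal versus DMSO baseline, bidirectional curve fitting.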"}, "[15]": {"read-out": "Urokinase-type plasminogen activator receptor (uPAR), PLAUR (gene 5329)", "assay": "BSK_CASM3C_uPAR: BioMAP Diversity Plus: CASM3C Assay for Urokinase-type plasminogen activator receptor (uPAR) Biomarker Activity (AID 2283054);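 note: cell-surface uPAR protein level quantified by ELISA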", "conditions": "primary human coronary artery smooth muscle cells; actives raise or lower the signal"}, "[16]": {"read-out": "Vascular cell adhesion molecule 1 (VCAM1), VCAM1 (gene 7412)", "assay": "BSK_CASM3C_VCAM1: BioMAP Diversity Plus: CASM3C Assay for Vascular cell adhesion molecule 1 (VCAM1) Biomarker Activity (AID 2283055)", "conditions": "primary human coronary artery smooth muscle cells; actives raise or lower the signal"}, "[17]": {"read-out": "Collagen III, COL3A1 (gene 1281)", "assay": "BSK_hDFCGF_CollagenIII: BioMAP Diversity Plus: hDFCGF Assay for Collagen III Biomarker Activity (AID 2283056)", "conditions": "primary human foreskin fibroblasts; actives raise or lower the signal", "how_it_was_run": "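Cells: human foreskin fibroblasts, primary. Dosing followed by 24 h incubation, then ELISA for collagen III. Both increases and decreases scored relative to DMSO.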"}, "[18]": {"read-out": "Epidermal growth factor receptor (EGFR), EGFR (gene 1956)", "assay": "BSK_hDFCGF_EGFR: BioMAP Diversity Plus: hDFCGF Assay for Epidermal growth factor receptor (EGFR) Biomarker Activity (AID 2283057)", "conditions": "primary human foreskin fibroblasts; actives raise or lower the signal", "how_it_was_run": "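ELISA readout of EGFR on human dermal fibroblasts (primary foreskin cells), 24 h post-dosing; bidirectional curve fit vs DMSO baseline, gain or loss of signal scored.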"}, "[19]": {"read-out": "Interleukin-8 (IL8), CXCL8 (gene 3576)", "assay": "BSK_hDFCGF_IL8: BioMAP Diversity Plus: hDFCGF Assay for Interleukin-8 (IL8) Biomarker Activity (AID 2283058)", "conditions": "primary human foreskin fibroblasts; actives raise or lower the signal", "how_it_was_run": "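IL-8 levels from compound-treated primary human fibroblasts were read by ELISA at 24 h, with DMSO serving as baseline for bidirectional fitting.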"}, "[20]": {"assay": "BSK_hDFCGF_Proliferation: Cell Proliferation Assessment in the BioMAP Diversity Plus: hDFCGF Assay (AID 2283059);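 note: curves fitted for both rise and fall of signal versus DMSO baseline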", "conditions": "primary human foreskin fibroblasts", "how_it_was_run": "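This proliferation readout used SRB total-protein staining of human foreskin fibroblasts […], normalized to DMSO with bidirectional curve fitting.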"}}, "note": "Calls of active or inactive are those of the source. Rule for the calls: active = hit-call score of the fitted dose curve at least 0.9, where 1 is the maximum; inactive = score below 0.9."}
{"smiles": "Cn1cc[nH]c1=S", "values": [{"measurement": "outcome", "setting": "[1]", "result": "inactive"}, {"measurement": "outcome", "setting": "[2]", "result": "inactive"}, {"measurement": "outcome", "setting": "[3]", "result": "inactive"}, {"measurement": "outcome", "setting": "[4]", "result": "inactive"}, {"measurement": "outcome", "setting": "[5]", "result": "inactive"}, {"measurement": "outcome", "setting": "[6]", "result": "inactive"}, {"measurement": "outcome", "setting": "[7]", "result": "inactive"}, {"measurement": "outcome", "setting": "[8]", "result": "inactive"}, {"measurement": "outcome", "setting": "[9]", "result": "inactive"}, {"measurement": "outcome", "setting": "[10]", "result": "inactive"}, {"measurement": "outcome", "setting": "[11]", "result": "inactive"}, {"measurement": "outcome", "setting": "[12]", "result": "inactive"}, {"measurement": "outcome", "setting": "[13]", "result": "inactive"}, {"measurement": "outcome", "setting": "[14]", "result": "inactive"}, {"measurement": "outcome", "setting": "[15]", "result": "inactive"}, {"measurement": "outcome", "setting": "[16]", "result": "inactive"}, {"measurement": "outcome", "setting": "[17]", "result": "inactive"}, {"measurement": "outcome", "setting": "[18]", "result": "inactive"}, {"measurement": "outcome", "setting": "[19]", "result": "inactive"}, {"measurement": "outcome", "setting": "[20]", "result": "inactive"}]}
{"smiles": "Cc1cccc(O)c1C", "values": [{"measurement": "outcome", "setting": "[1]", "result": "inactive"}, {"measurement": "outcome", "setting": "[2]", "result": "inactive"}, {"measurement": "outcome", "setting": "[3]", "result": "inactive"}, {"measurement": "outcome", "setting": "[4]", "result": "inactive"}, {"measurement": "outcome", "setting": "[5]", "result": "inactive"}, {"measurement": "outcome", "setting": "[6]", "result": "inactive"}, {"measurement": "outcome", "setting": "[7]", "result": "inactive"}, {"measurement": "outcome", "setting": "[8]", "result": "inactive"}, {"measurement": "outcome", "setting": "[9]", "result": "inactive"}, {"measurement": "outcome", "setting": "[10]", "result": "inactive"}, {"measurement": "outcome", "setting": "[11]", "result": "inactive"}, {"measurement": "outcome", "setting": "[12]", "result": "inactive"}, {"measurement": "outcome", "setting": "[13]", "result": "inactive"}, {"measurement": "outcome", "setting": "[14]", "result": "inactive"}, {"measurement": "outcome", "setting": "[15]", "result": "inactive"}, {"measurement": "outcome", "setting": "[16]", "result": "inactive"}, {"measurement": "outcome", "setting": "[17]", "result": "inactive"}, {"measurement": "outcome", "setting": "[18]", "result": "inactive"}, {"measurement": "outcome", "setting": "[19]", "result": "inactive"}, {"measurement": "outcome", "setting": "[20]", "result": "inactive"}]}
{"smiles": "O=C1CN(N=Cc2ccc([N+](=O)[O-])o2)C(=O)N1", "values": [{"measurement": "outcome", "setting": "[1]", "result": "inactive"}, {"measurement": "outcome", "setting": "[2]", "result": "inactive"}, {"measurement": "outcome", "setting": "[3]", "result": "inactive"}, {"measurement": "outcome", "setting": "[4]", "result": "inactive"}, {"measurement": "outcome", "setting": "[5]", "result": "inactive"}, {"measurement": "outcome", "setting": "[6]", "result": "inactive"}, {"measurement": "outcome", "setting": "[7]", "result": "inactive"}, {"measurement": "outcome", "setting": "[8]", "result": "inactive"}, {"measurement": "outcome", "setting": "[9]", "result": "inactive"}, {"measurement": "outcome", "setting": "[10]", "result": "inactive"}, {"measurement": "outcome", "setting": "[11]", "result": "inactive"}, {"measurement": "outcome", "setting": "[12]", "result": "inactive"}, {"measurement": "outcome", "setting": "[13]", "result": "inactive"}, {"measurement": "outcome", "setting": "[14]", "result": "inactive"}, {"measurement": "outcome", "setting": "[15]", "result": "inactive"}, {"measurement": "outcome", "setting": "[16]", "result": "inactive"}, {"measurement": "outcome", "setting": "[17]", "result": "inactive"}, {"measurement": "outcome", "setting": "[18]", "result": "inactive"}, {"measurement": "outcome", "setting": "[19]", "result": "inactive"}, {"measurement": "AC50", "setting": "[20]", "result": "30.6 µM (active)"}]}
{"smiles": "S=P(N1CC1)(N1CC1)N1CC1", "values": [{"measurement": "outcome", "setting": "[1]", "result": "inactive"}, {"measurement": "outcome", "setting": "[2]", "result": "inactive"}, {"measurement": "outcome", "setting": "[3]", "result": "inactive"}, {"measurement": "outcome", "setting": "[4]", "result": "inactive"}, {"measurement": "outcome", "setting": "[5]", "result": "inactive"}, {"measurement": "outcome", "setting": "[6]", "result": "inactive"}, {"measurement": "outcome", "setting": "[7]", "result": "inactive"}, {"measurement": "AC50", "setting": "[8]", "result": "20.9 µM (active)"}, {"measurement": "outcome", "setting": "[9]", "result": "inactive"}, {"measurement": "outcome", "setting": "[10]", "result": "inactive"}, {"measurement": "outcome", "setting": "[11]", "result": "inactive"}, {"measurement": "outcome", "setting": "[12]", "result": "inactive"}, {"measurement": "outcome", "setting": "[13]", "result": "inactive"}, {"measurement": "outcome", "setting": "[14]", "result": "inactive"}, {"measurement": "outcome", "setting": "[15]", "result": "inactive"}, {"measurement": "outcome", "setting": "[16]", "result": "inactive"}, {"measurement": "outcome", "setting": "[17]", "result": "inactive"}, {"measurement": "outcome", "setting": "[18]", "result": "inactive"}, {"measurement": "outcome", "setting": "[19]", "result": "inactive"}, {"measurement": "AC50", "setting": "[20]", "result": "18.2 µM (active)"}]}
